Compound activity as filed in PubChem.
CtBP-E1A inh – inhibitors of CtBP/E1A interaction. activity change, % (test concentration not listed). AlphaScreen GST-E1A/His-CtBP binding, 1536-well; active compounds read low. 0.49% of 340,000 active; in the data active = activity change below about -65%; inconclusive = mostly about -30% to -63%; note: % is set by controls: 0 for no effect and ±100 for the full control effect
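Steps: dispense buffer (Tris pH 8.0, NaCl 300 mM, TCEP 1 mM, BSA, Tween 20); add 5X protein mix (GST-E1A, His-CtBP, 125 nM each); pin 23 nL compound; 2 h at 37 °C, dark; add 5X beads (50 ug/mL); 1 h; read.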
Six1-Eya2 inh – inhibitors of human Six1/Eya2 interaction | Q15475+O00167 | AlphaScreen GST-Six1/His-Eya2 binding, biochemical; active compounds read low | activity change, % (test concentration not listed) | 0.56% of 360,000 active; in the data active = activity change below about -65%; inconclusive = mostly about -30% to -63%; note: % is set by controls: 0 for no effect and ±100 for the full control effect
Target sequence (O00167 whole entry, looked up): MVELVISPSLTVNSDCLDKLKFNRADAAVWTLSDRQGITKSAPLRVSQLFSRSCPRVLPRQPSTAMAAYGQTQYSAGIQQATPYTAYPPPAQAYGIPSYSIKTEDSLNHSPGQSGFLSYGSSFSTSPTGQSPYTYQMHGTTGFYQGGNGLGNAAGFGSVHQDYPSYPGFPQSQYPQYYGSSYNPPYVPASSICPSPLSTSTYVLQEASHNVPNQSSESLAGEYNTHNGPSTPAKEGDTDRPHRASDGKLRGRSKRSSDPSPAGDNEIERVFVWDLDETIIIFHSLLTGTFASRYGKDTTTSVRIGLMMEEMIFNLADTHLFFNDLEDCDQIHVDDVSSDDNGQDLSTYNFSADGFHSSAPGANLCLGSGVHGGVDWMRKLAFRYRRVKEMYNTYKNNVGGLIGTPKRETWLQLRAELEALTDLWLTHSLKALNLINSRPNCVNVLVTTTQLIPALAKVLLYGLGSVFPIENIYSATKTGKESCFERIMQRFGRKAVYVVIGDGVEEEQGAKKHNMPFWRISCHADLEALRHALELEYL
Target sequence (Q15475 whole entry, looked up): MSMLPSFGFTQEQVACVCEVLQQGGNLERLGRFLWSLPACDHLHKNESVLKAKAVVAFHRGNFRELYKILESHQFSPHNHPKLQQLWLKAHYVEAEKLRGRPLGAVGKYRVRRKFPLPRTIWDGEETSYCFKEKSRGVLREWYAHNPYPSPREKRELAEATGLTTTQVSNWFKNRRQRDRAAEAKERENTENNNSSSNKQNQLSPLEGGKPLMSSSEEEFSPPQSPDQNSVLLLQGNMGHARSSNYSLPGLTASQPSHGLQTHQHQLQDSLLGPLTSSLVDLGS
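Compounds are tested against tagged Six1 and Eya2 proteins bridged by glutathione donor and nickel acceptor beads; after a one-hour incubation at 37 °C without light, AlphaScreen emission is recorded.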
HP1b binding inh – HP1-beta chromodomain-methylated histone interaction inhibition; AID 540317; P83916; Potency, µM (titrated, usually from 114 µM), for inactives: top-dose activity change, negative = inhibition, most hits filed as inhibitors; 0.56% of 390,000 active; AlphaScreen HP1-beta / biotin-H3K9me3 peptide binding; note: potency is the fitted concentration of half-maximal effect; nearly all actives have a fitted effect of over 70% in size
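Compound inhibition of the preformed complex between 50 nM HP1-beta and 50 nM biotinylated H3K9me3 peptide was read by AlphaScreen. Buffer was PBS pH 7.4 with 0.01% Tween-20. Incubations ran 30 min at room temperature, with 10 ug/mL donor/acceptor beads.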
JMJD2A Tudor – blocks the human JMJD2A Tudor domain; O75164; AlphaScreen JMJD2A-Tudor / H3K4me3 peptide binding; Potency, µM (doses to about 114 µM), for inactives: at the top dose activity change, negative = inhibition, most hits filed as inhibitors; 4.4% of 390,000 active; AID 504339; note: potency is the fitted concentration of half-maximal effect; % is set by controls: 0 for no effect and ±100 for the full control effect; nearly all actives have a fitted effect of over 50% in size
BAZ2B block – inhibitors of human BAZ2B bromodomain | Q9UIF8 | AlphaScreen BAZ2B-H3K14Ac peptide displacement | Potency, µM (doses to about 114 µM), for the others: at the highest dose activity change, negative = inhibition, actives largely listed as inhibitors | 4.4% of 360,000 active | AID 504333; note: potency is the fitted concentration of half-maximal effect; % is set by controls: 0 for no effect and ±100 for the full control effect; nearly all actives have a fitted effect of over 60% in size
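In this displacement format the biotinylated H3(5-23) peptide acetylated at Lys14 serves as ligand at 50 nM, with BAZ2B at 50 nM in PBS pH 7.4 containing 0.01% Tween-20. Donor and acceptor beads are 10 ug/mL final.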
G9a block – inhibitors of human histone lysine methyltransferase G9a. G9a H3K9 monomethylation, AlphaScreen, 2 h. Potency, µM (titrated, usually from 102 µM), for the others: at the top dose activity, negative = inhibition, usual class: inhibitors. 8.8% of 350,000 active. Q96KQ7; note: potency is the fitted concentration of half-maximal effect; % is set by controls: 0 for no effect and ±100 for the full control effect; nearly all actives have a fitted effect of over 75% in size
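Readings reflect AlphaScreen signal from monomethyl-H3K9 antibody detection. HMT at 20 nM; substrate b-H3K9 500 nM; cofactor SAM 20 uM; 2 h RT reaction; compounds tested as titrations in qHTS with 15 min preincubation.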
An asterisk follows results filed as active; ? = inconclusive; / = no result given; ! = a repeat was not active; [ ] = remark or other dose. Only some compounds are listed: those with a hit (about 10% of all), similar ones and a draw of the others. Unless noted, calls come from the whole dose curve; as a rule, active = well fitted inhibition curve with a large enough effect; inconclusive = small, poorly fitted or top-dose-only effect; inactive = no such curve, though single readings can be large or run the other way.

SMILES	CtBP-E1A inh	Six1-Eya2 inh	HP1b binding inh	JMJD2A Tudor	BAZ2B block	G9a block
CC(NC(=O)COC(=O)/C=C/c1ccco1)c1ccccc1 (stereo not drawn)	4	0	?	-13%	?	?
O=C(COC(=O)c1ccccn1)Nc1ccccc1Cl	-5	-4	-1%	32µM*	?	10µM*
NNC(=O)c1cn2ccccc2n1	-2	-1	28%	20µM*	18µM*	3.2µM*
Cc1ccc(/C=C/C(=O)N2CCN(S(=O)(=O)c3cccs3)CC2)o1	6	0	-11%	-34%	-36%	7.9µM*
CCC(=O)/C=C1/Sc2ccc(OC)cc2N1CC	7	-7	35%	-16%	7%[57.1 µM]	0%[59 µM]
N#Cc1ccc(S(=O)(=O)N2CCN(S(=O)(=O)c3ccc4c(c3)OCCO4)CC2)cc1	/	/	/	-2%	/	/
COc1ccc(CNC(=O)CCS(=O)(=O)c2ccc(Br)cc2)cc1	8	-16	?	?	50µM*	45µM*
COC(=O)c1ccccc1NC(=S)N1CCN(c2ccc(OC)cc2)CC1	/	-2	38%	56µM*	/	?
Cc1csc2nc3cc(C(N)=O)ccc3c(=O)n12	?	?	29%	0%	5%	-1%[12.7 µM]
CC(C(=O)NC1C=CS(=O)(=O)C1)N1C(=O)/C(=C/c2cccc(Cl)c2)SC1=S (stereo not drawn)	-8	-6	-22%	?	?	25µM*
Cn1c2ccccc2c2c(C(=O)N3CCN(c4cccc(Cl)c4)CC3)cn(C3CCCCC3)c(=O)c21	/	/	22%	-12%	-27%	-35%[59 µM]
Cc1ccc(-c2cc(C(=O)Nc3cccc(S(=O)(=O)N(C)C)c3)c3ccccc3n2)o1	-18	-1	0%	?	3%	8.9µM*
O=C(CN1C(=O)C2C3C=CC(C3)C2C1=O)Nc1ccc(F)cc1 (stereo not drawn)	-16	4	24%	-3%	19%	-23%
CCOC(=O)C1=C(CS(=O)(=O)c2ccc(F)c(C)c2)NC(=O)NC1c1ccc(O)c(O)c1 (stereo not drawn)	-2	2	22%	-21%	?	25µM*
COc1ccc(-n2c(C)cc(C(=O)COC(=O)Cn3cnc4ccccc43)c2C)cc1	-23	-17	-16%	?	?	16µM*
S=c1[nH]nc(-c2ccc3c(c2)OCO3)n1-c1ccccc1	24	-13	-14%	5µM*	-3%	1.6µM*
O=S(=O)(Nc1cc(S(=O)(=O)N2CCOCC2)ccc1N1CCOCC1)c1ccc2c(c1)OCCO2	/	-5	28%	-18%	0%	40µM*
CC(C)N(C(=O)COC(=O)c1cccc(C(=O)OCC(=O)N(C(C)C)C(C)C)n1)C(C)C	2	7	29%	15%	?	39%
COc1ccc(S(=O)(=O)n2nc(-c3ccco3)nc2NCc2ccc(N(C)C)cc2)cc1	/	/	-26%	13µM*	25µM*	11µM*
O=C(CCCN1C(=O)c2ccccc2C1=O)Nc1nnc(C2CC2)s1	0	4	32%	-9%	/	9%
Cc1ccc(Cl)cc1N1CCN(C(=O)CNC(=O)c2ccc(Br)o2)CC1	10	-7	11%	-26%	-6%	-14%[2.33 µM]
Cc1sc2ncnc(Nc3ccc(N4CCOCC4)cc3)c2c1-c1ccccc1	/	-20	-18%	35µM*	?	28µM*
COc1ccc(NC(=O)c2cc(-c3ccc(C)o3)nc3ccccc23)cc1OC	?	?	-14%	56µM*	-31%	?
Cc1nc(Nc2c(Cl)cccc2Cl)sc1C(=O)Nc1ccccc1	3	-8	25%	-8%	?	50µM*
N#Cc1ccc(OCC(=O)NN2Cc3ccccc3C2=N)cc1	0	7	15%	?	2%	-40%
SMILES	CtBP-E1A inh	Six1-Eya2 inh	HP1b binding inh	JMJD2A Tudor	BAZ2B block	G9a block
CC12CCC(C(=O)NNC(=O)c3ccc(F)cc3)(OC1=O)C2(C)C (stereo not drawn)	-6	3	30%	1%	19%	/
O=C(NCCS(=O)(=O)NCc1cccnc1)c1ccccc1	3	10	15%	-18%	9%	-30%
COc1ccc(-c2oc3ccc(N4CCOCC4)cc3c2/C=C/c2ccc(OC)c(OC)c2)cc1	-29	-14	26%	-31%	?	50µM*
Cc1ccc(S(=O)(=O)CCNC(=O)Cc2ccccc2)cc1	0	1	-3%	20µM*	-12%	2%
CC(=O)Nc1ccc(SCCCC(=O)c2ccccc2)cc1	0	-2	25%	-19%	-20%	45µM*
O=C(CSc1ncccn1)Nc1cc(Cl)ccc1[N+](=O)[O-]	-12	9	38%	-19%[57.1 µM]	/	-45%
O=c1cc(CSc2ccc(Cl)cc2)nc(-c2ccccn2)[nH]1	/	-93*	16%	79µM*	28µM*	37%
COc1ccc(CN(Cc2ccccc2)C(=O)c2ccco2)cc1COc1ccc(NC(C)=O)cc1	/	/	0%	?	/	/
O=C(O)c1ccc(C[n+]2c(-c3ccccc3)csc2Nc2ccccc2)cc1	-18	2	?	?	40µM*	?
CC(C)=NOc1nc(N(C)C)nc(N2CCOCC2)n1	2	-7	-1%	56µM*	-14%	27%
CCc1cccc(CC)c1NC(=O)CN1CCc2cc(OC)c(OC)cc2C1	/	/	/	/	50µM*	71µM*
CC1(C)Cc2c(sc(NC(=S)NC(=O)c3ccccc3)c2C(=O)O)CO1	2	-11	-25%	-31%	?	40µM*
COc1cc(NS(=O)(=O)c2ccc(NC(=S)Nc3ccccc3)cc2)nc(OC)n1	6	6	33%	-6%	-10%	24%
CCCNC(=O)c1noc2c1CCc1cc(OC)ccc1-2	0	3	20%	-18%[11.4 µM]	2%	7%
Cc1ccccc1-c1nc(S(=O)(=O)c2ccc(Br)cc2)c(NCc2cccnc2)o1	-9	-9	12%	-32%	-12%	-48%
CC(C)(C)N1C(=O)c2ccccc2NC(=O)N1Cc1ccccc1	5	0	37%	-1%	-12%	-24%[59 µM]
CCOC(=O)C1C2C=CC3(CN(Cc4ccccc4)C(=O)C13)O2 (stereo not drawn)	-2	1	47%	-4%	-7%	15%[59 µM]
O=C(O)CCc1ccc(-c2ccc(Br)cc2)n1-c1ccc(O)cc1	-8	-15	?	?	40µM*	45µM*
O=C(NCc1ccccc1)C(C1CC1)n1c(=O)c(-c2cc3ccccc3[nH]2)nc2ccccc21 (stereo not drawn)	7	70	/	/	/	/
